Data published in the supplement of paper PMC9897528.

system: Scedosporium aurantiacum CBS 136046; assay: growth inhibition relative to DMSO control (OD600); higher = more antifungal activity, active = 80 or more; extreme values may be limits of the assay; conditions: 5 µM; 72 h; 37 °C
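Note: conidia screened in RPMI 1640 medium under 5% CO2, growth read by spectrophotometer, medium with 0.5% DMSO serving as the untreated reference.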

Growth inhibition, inactive:
Cc1nc2ccc(Oc3ccccc3)cc2c2c1CCN2CCc1ccccc1 54.5%
O=C(O)C[C@H]1CC[C@H](c2ccc(-c3ccc(Nc4ccc(C(F)(F)F)nc4)cn3)cc2)CC1 12.5%
O=[N+]([O-])c1cn2c(n1)OC[C@@H](OCc1ccc(OC(F)(F)F)cc1)C2 11.2%
O=C(Nc1ccccc1)N(Cc1cc(Br)ccc1O)c1ccc(F)cc1 40.7%
O=S(=O)(NCB(O)O)c1cc2c(Cl)ccc(Cl)c2s1 5.78%
O=C(Nc1ncc(Cc2cccc3ccccc23)s1)C1CCCCC1 4.7%
CCCC(=O)OCCc1ccccc1 0%
COc1ccc(CNC(=O)C2CCN([C@H](C)c3cccc4ccccc34)CC2)cc1 9.67%
OCCCCn1cnc2c(O)nc(NCc3ccc(Cl)c(Cl)c3)nc21 5.51%
COc1ccc(SCC(=O)N2c3ccccc3Sc3ccccc32)cc1 19.3%
CC(C)(C)c1cc(CCC(=O)N2CCC2)cc(C(C)(C)C)c1O 11.9%
Cc1nc(N(C)C(=O)Cc2ccc(-c3ccccn3)cc2)sc1S(N)(=O)=O 4.79%
O=C(Nc1ccccc1C(=O)O)c1cccc(Oc2ccccc2)c1 0.169%
CN(C)CCNC(=O)c1cccc2cccnc12 2.13%
CCc1nc(N)nc(N)c1C#CCc1ccccc1 30.8%
C=C[C@]1(C)C[C@@H](OC(=O)CS[C@@H]2C[C@H]3CC[C@@H](C2)N3C)[C@]2(C)[C@H](C)CC[C@]3(CCC(=O)[C@H]32)[C@@H](C)[C@@H]1O 35.7%
Nc1nc(=O)[nH]cc1F 0.0511%
COc1ccc(CNC(=O)C(NS(=O)(=O)c2ccc3nc(C)sc3c2)C(C)C)cc1 (stereo not drawn) 26.3%
CC(C)n1cnc2c(NCc3ccccc3)nc(NCc3ccccc3)nc21 39.6%
c1cnc(NCc2ccc(CNc3ncccn3)cc2)nc1 10.1%
Fc1ccc(-c2nc(-c3c[nH]c4ccc(Br)cc34)[nH]c2-c2ccc(F)cc2)cc1 28.1%
C=C(C)[C@@H]1CC[C@]2(C(=O)O)CC[C@]3(C)[C@H](CC[C@@H]4[C@@]5(C)CC[C@H](O)C(C)(C)[C@@H]5CC[C@]43C)[C@@H]12 1.06%
NS(=O)(=O)c1ccc(NC(=O)NC(c2ccccc2)c2ccccc2)cc1 25.6%
c1ccc(Cn2c(-c3ccccn3)nc3ccccc32)cc1 14.3%
NC(=O)C(c1ccccc1)(c1ccccc1)[C@H]1CCCN(CCc2ccc3c(c2)CCO3)C1 13.5%
CC1(C)Cc2c(C#N)c(SCCc3ccccc3)nc(N3CCOCC3)c2CO1 27.9%
CC(=O)N[C@H](C)C(=O)N[C@H](Cc1ccccc1)C(=O)O 10.8%
O=C(NC(=O)N1CCCc2ccccc21)c1cccc(Cl)c1 5.71%
O=P(O)(O)C(CCCc1cccc(Oc2ccccc2)c1)S(=O)(=O)O (stereo not drawn) 2.84%
O=S(=O)(Nc1ccc(O)cc1)c1cccc2cccnc12 13.2%
O=C1C=C(c2ccccc2)S(=O)(=O)c2ccccc21 12.3%
Cc1cc(C)n(O)c(=O)c1 0.961%
NC(=O)[C@@H]1CC[C@@H]2CN1C(=O)N2OS(=O)(=O)O 0%
O=C1[C@H](CC[C@H](O)c2ccc(F)cc2)[C@@H](c2ccc(O)cc2)N1c1ccc(F)cc1 13.9%
N=C(N)NCCCCC(=O)Nc1cc(C(F)(F)F)cc(NC(=O)c2cc(C(=O)Nc3cc(C(F)(F)F)cc(NC(=O)CCCCNC(=N)N)c3O[C@@H]3CCNC3)ncn2)c1O[C@@H]1CCNC1 37.1%
O=C1NC(=O)C(Br)=C1Br 24.4%
CC(C)c1ccc(COc2cccc(-c3cc([S+](C)[O-])c(C#N)c(=O)[nH]3)c2)cc1 (stereo not drawn) 0%
CC(N)C12CC3CC(CC(C3)C1)C2 (stereo not drawn) 10.8%
